Screening data as filed in PubChem.
AMA1 RON2 block: AMA1-RON2 (P. falciparum) interaction inhibition | Potency, µM (highest dose often 58.2 µM), usual class: inhibitors | 0.2% of 360,000 active | AlphaScreen AMA1-biotinylated RON2 peptide binding; further: nearly all actives have a fitted effect of over 45% in size
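AMA1 (3D7) with his tag at 25 nM final met compounds first, then biotinylated RON2 peptide at 25 nM; detection used donor plus acceptor beads, 10 µg/mL apiece, read by AlphaScreen after 30 min at room temperature.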
AmpC inh detg: AmpC beta-lactamase inhibition with detergent present. P00811. AmpC hydrolysis of nitrocefin, absorbance 480 nm, 0.01% Triton. Potency, µM (titrated, usually from 114 µM), usual class: inhibitors. 0.041% of 370,000 active; further: nearly all actives have a fitted effect of over 25% in size
Target sequence (P00811 whole entry, looked up): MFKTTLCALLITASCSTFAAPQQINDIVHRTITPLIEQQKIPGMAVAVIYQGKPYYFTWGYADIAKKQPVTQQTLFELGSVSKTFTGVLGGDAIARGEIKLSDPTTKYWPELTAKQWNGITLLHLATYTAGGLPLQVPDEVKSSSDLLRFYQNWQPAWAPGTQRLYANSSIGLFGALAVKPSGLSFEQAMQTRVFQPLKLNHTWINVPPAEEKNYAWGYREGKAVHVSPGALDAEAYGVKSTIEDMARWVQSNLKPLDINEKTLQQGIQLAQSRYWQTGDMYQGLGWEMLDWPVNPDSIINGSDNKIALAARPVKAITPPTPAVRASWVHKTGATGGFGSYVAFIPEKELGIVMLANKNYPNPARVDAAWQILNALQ
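20 mM phosphate pH 7.0 + 0.01% (detergent screen) or 0.0001% Triton X-100; 5.3 nM AmpC reagent; cpd preinc 15 min RT; nitrocefin (800 uM stock) to start; A480 q20 s × 4 min; Activity was normalised to no-enzyme and no-compound control wells.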
RE007 growth inh: less growth of the S. pombe RE007 Vpr strain; S. pombe RE007 Vpr strain, BacTiter-Glo ATP luminescence, 24 h; Potency, µM (series often up to 92.2 µM), hits mostly inhibitors; 0.21% of 360,000 active; AID 651644; active means well fitted falling curve with a large enough effect; inconclusive means small, poorly fitted or top-dose-only effect; inactive means no such curve, though single readings can be large or run the other way; further: nearly all actives have a fitted effect of over 50% in size
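Fission yeast RE007 carrying one integrated HIV-1 vpr copy, seeded at OD 0.01 in PMG+AL medium with 23 nL pinned compound. Grown 24 h at 30 degrees; viability read by BacTiter-Glo luminescence after 5 min.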
Sm TGR inh: inhibitors of Schistosoma mansoni thioredoxin glutathione reductase; Q962Y6; purified TGR, DTNB reduction, TNB absorbance 405 nm; Potency, µM (top dose mostly 114 µM), hits mostly inhibitors; 3% of 360,000 active; further: nearly all actives have a fitted effect of over 60% in size
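First, TGR (20 nM dispensed) and NADPH were mixed with compound. Second, a 15 min room-temperature incubation followed. Third, further NADPH and then DTNB were added to start the reaction. Finally, TNB absorbance was monitored kinetically.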
AmpC inh no detg: blocks E. coli AmpC beta-lactamase in detergent-free assay; AmpC nitrocefin hydrolysis, absorbance 480 nm, 0.0001% Triton; Potency, µM (series often up to 57.1 µM), actives largely listed as inhibitors; 0.52% of 330,000 active; AID 485341; further: nearly all actives have a fitted effect of over 20% in size
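AmpC (5.3 nM in the dispensed reagent) in 20 mM phosphate pH 7.0 with 0.01% (detergent screen) or 0.0001% Triton X-100 was preincubated with compounds for 15 min at room temperature. Nitrocefin was then added from an 800 uM solution, and hydrolysis was followed at 480 nm.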
Hits are given with their value; . = inactive; ? = inconclusive; / = no result given; [ ] = another dose, or the depositor's remark. Rows were chosen to be rich in hits. Some 3.2% of all compounds tested hit in one or more screens of this group. Unless noted, the call rests on the fitted dose curve; in most records, active means well fitted curve in the direction sought with a large enough effect; inconclusive means small, poorly fitted or top-dose-only effect, or another doubt; inactive means no such curve, though single readings can be large; an effect the other way counts as inactive or inconclusive.

SMILES | AMA1 RON2 block | AmpC inh detg | RE007 growth inh | Sm TGR inh | AmpC inh no detg
Cc1ccccc1NC(=O)Cn1cc(S(=O)(=O)N2CCCC2)c(S(=O)(=O)N2CCCC2)c1 | / | . | / | . | /
Cc1nc2cc(NC(=O)NCc3ccco3)ccc2o1 | . | . | . | . | 0.35µM
O=C(Nc1ccc(Br)cc1)Nc1ccccc1F | . | . | . | . | .
CN(/N=C/c1ccc([N+](=O)[O-])o1)c1ccccc1 | 13µM | . | . | . | .
Oc1c(/C=C/C=C/C=Nc2ccccc2)sc(=S)n1Cc1ccccc1 | . | . | . | 11µM | 13µM
CCOC(=O)c1c(C)n(C)c2ccc(O)c(CN3CCN(C)CC3)c12 | . | ? | . | 35.5µM | .
CCc1cccc(C)c1NC(=O)c1cc(S(=O)(=O)NCc2ccccc2Cl)ccc1F | / | . | / | . | /
CCc1ccc(S(=O)(=O)Nc2ccc(O)c3ccccc23)cc1 | ? | . | / | 10µM | .
CCN(CCCNC(=O)c1ccc(Sc2ccc(F)cc2)c(NC(C)=O)c1)c1ccccc1 | / | . | / | . | /
Brc1ccc(C2Nc3cccc4cccc(c34)N2)cc1 | . | / | . | / | /
C=CCOc1ccc(C2NC(=S)NC3=C2CCc2ccccc23)cc1 (stereo unspecified) | . | . | . | 56.2µM | ?
COc1cc(/C=C2/C(=O)c3cccc([N+](=O)[O-])c3C2=O)c(Br)cc1O | ? | . | . | 35µM | .
COC(C#CCCN(C)C)(c1ccccc1)c1ccccc1 | . | . | ? | 28µM | .
CNC(=O)/C(C#N)=C/c1cccc(Oc2ccccc2)c1 | . | . | 17.8µM | . | .
Cc1ccc(NC(=O)C(C)Sc2nc(-c3ccccc3)c(C#N)c(=O)[nH]2)c(C)c1 (stereo unspecified) | / | . | / | . | /
CCc1ccc(NS(=O)(=O)c2ccc(C(=O)N(C)C)s2)cc1 | / | . | / | . | /
CCOC(=O)c1c(NC(=O)c2nc(SC)ncc2Cl)sc(C)c1C | / | . | / | . | /
Brc1ccc(-c2ccc(C3Nc4cccc5cccc(c45)N3)o2)cc1 | / | . | / | 35µM | .
CCOC(=O)c1ccc(NC(=O)c2c(NCc3cccs3)sc3c2CCCCC3)cc1 | / | . | / | 14µM | /
N#Cc1nc(-c2ccc(F)cc2)oc1NCCN1CCOCC1 | . | ? | . | . | 0.631µM
CC(=O)c1ccc(NC(=O)Cn2c3ncccc3c(=O)n2-c2ccc(C)cc2)cc1 | / | . | / | . | /
O=C(/C=C/c1ccc([N+](=O)[O-])cc1)c1ccccc(=O)c1O | . | / | . | / | /
Cc1nn2c(C)c(C(=O)N3CCN(c4ccccc4)CC3)cnc2c1-c1ccccc1 | / | . | / | ? | /
NS(=O)(=O)c1ccc(N=Nc2ccc(O)c3ncccc23)cc1 | . | . | / | 56µM | ?
CCc1ccc(S(=O)(=O)Nc2cccc(-c3ccc(N4CCOCC4)nn3)c2)cc1 | / | . | / | . | /
SMILES | AMA1 RON2 block | AmpC inh detg | RE007 growth inh | Sm TGR inh | AmpC inh no detg
Cc1ccc(CCC(=O)Nc2ccc(S(N)(=O)=O)cc2)o1 | . | . | . | 14µM | .
CCOC(=O)N1CCC(NC(=O)CN2C(=O)CSc3ncccc32)CC1 | . | . | . | . | 28µM
CCC(Sc1nc2ccccc2c2nc(CCc3c(C)n[nH]c3C)nn12)C(=O)Nc1ccc(OC)cc1 (stereo unspecified) | / | . | / | . | /
CCN(CC)S(=O)(=O)c1cccc(-c2n[nH]c(=S)n2Cc2ccccc2)c1 | . | ? | . | . | .[11.4 µM]
O=C(COc1ccc(Cl)cc1)Nc1ccc2nc(SCC(=O)N3CCOCC3)sc2c1 | / | . | / | . | /
COc1ccc(-c2nc(CS(=O)CC(=O)NCCc3ccc(OC)c(OC)c3)c(C)o2)cc1 (stereo unspecified) | . | . | . | ? | .
Cc1cc2nc3s/c(=C/c4ccc(-c5ccccc5C(=O)O)o4)c(=O)n3c2cc1C | . | . | / | 3.5µM | .
O=C1CC(N(O)C2CC(=O)N(Cc3ccccc3)C2=O)C(=O)N1Cc1ccccc1 (stereo unspecified) | . | . | 45µM | ? | .
N#CC1=C2SCN(Cc3ccco3)CN2C(=O)CC1c1ccccc1F (stereo unspecified) | . | . | . | ? | .
COc1ccccc1S(=O)Cc1ccc(C(=O)NCCc2ccc(Cl)cc2)o1 (stereo unspecified) | . | . | . | 40µM | .
